Each structure is given as a SMILES string. Several values for one entry are separate records, joined by “and”; a condition that tells them apart may be missing. Equal values may be shown once. Inconclusive results are not listed. A number with no mark means an inactive call. Activity calls are given as the source filed them. Calls come from the whole dose curve; as a rule, active = well fitted curve in the direction sought with a large enough effect; inconclusive = small, poorly fitted or top-dose-only effect, or another doubt; inactive = no such curve, though single readings can be large; an effect the other way counts as inactive or inconclusive.

Test [1] concerns the target Cellular tumor antigen p53 (Homo sapiens) (UniProt P04637). Briefly: Primary qHTS for small molecule compounds that upregulate eGFP-tagged delta133p53alpha (in N-terminal) cells. (AID 2060322).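 Note: series mostly up to about 56 µM; 0% = DMSO vehicle and 100% = reference activator; nearly all actives have a fitted effect of over 75% in size.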 To be noted: NCI-H358 eGFP-delta133p53alpha fluorescence, 24 h; activation: hits give high values. In outline:
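NCI-H358 cells pre-induced 24 h with 10 ng/ml doxycycline to express N-terminal eGFP-delta133p53alpha, then dosed 24 h at 37C without doxycycline; fixed, Hoechst-stained, GFP intensity by laser scanning cytometry, normalized to DMSO (0%) and 57.5 uM 5-azacytidine (100%).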
Background: In qHTS, concentration-response curves come from the screen itself.

In test [2] the target is Aldehyde dehydrogenase, mitochondrial (Homo sapiens) (UniProt P05091). Briefly: qHTS for Inhibitors of the Aldehyde Dehydrogenase Family (ALDH2) Primary screen (AID 2061308).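 Note: plate controls were vehicle for no effect and reference inhibitor for full effect; nearly all actives have a fitted effect of over 55% in size.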
The target of test [3] is Retinaldehyde dehydrogenase 3 (Homo sapiens) (UniProt P47895). Briefly: qHTS for Inhibitors of the Aldehyde Dehydrogenase Family (ALDH1A3) Validation screen (AID 2061312). Note: nearly all actives have a fitted effect of over 45% in size. Note: potency is the fitted concentration of half-maximal effect.
Test [4] has the same target. Briefly: qHTS for Inhibitors of the Aldehyde Dehydrogenase Family (ALDH1A3) Primary screen (AID 2061315).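 Note: plate controls were DMSO vehicle for no effect and reference inhibitor for full effect.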

Chain of Cellular tumor antigen p53 (Homo sapiens) (P04637 whole entry, looked up): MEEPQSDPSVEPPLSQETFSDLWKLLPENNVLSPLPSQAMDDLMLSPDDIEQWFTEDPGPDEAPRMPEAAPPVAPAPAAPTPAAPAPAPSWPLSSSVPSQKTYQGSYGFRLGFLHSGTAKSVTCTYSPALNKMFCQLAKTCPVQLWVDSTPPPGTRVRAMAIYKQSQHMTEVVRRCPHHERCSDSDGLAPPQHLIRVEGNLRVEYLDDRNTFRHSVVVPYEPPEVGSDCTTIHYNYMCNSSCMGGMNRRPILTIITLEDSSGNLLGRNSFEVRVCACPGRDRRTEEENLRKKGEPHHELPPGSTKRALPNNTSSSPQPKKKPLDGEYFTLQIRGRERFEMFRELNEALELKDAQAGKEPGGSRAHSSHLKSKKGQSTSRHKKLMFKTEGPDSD

On to `COc1ccccc1N1CCN(CC(C(=O)NC(C)(C)C)c2ccccc2)CC1` (stereo not given), for which the activation in test [1] is -12.4%. Also, the Potency result in test [2], in test [3] and in test [4] was “inactive” each time.

Regarding `Cc1ccc2nc(N)[nH]c(=O)c2c1Sc1ccncc1`, the activation in test [1] is -10% and -17.7%. For the same compound, the Potency result in test [2] and in test [4] was “inactive” each time. Also, the Potency in test [3] was 7.94 µM (active).

With `Cc1oc(S(=O)(=O)N2CCCCC2)cc1NC(=O)Nc1ccccc1`, the activation in test [1] is 0.955%. The Potency result in test [2], in test [3] and in test [4] was “inactive” each time.

For `CN1CCN(C2=Nc3ccccc3Nc3ccc(Cl)cc32)CC1`, the activation in test [1] is 8.59%. Besides, the Potency result in test [2], in test [3] and in test [4] was “inactive” each time.

Consider `O=[N+]([O-])c1cc(Cl)ccc1S(=O)(=O)N1CCN(Cc2ccccc2)CC1`, for which the activation in test [1] was 0.955%. The Potency entry in test [2], in test [3] and in test [4] was “inactive” in each case.

Take `CC(=O)NCC1CN(c2ccc(-c3ccc(CNCc4cn[nH]n4)cc3)c(F)c2)C(=O)O1` (stereo not given): the activation in test [1] is -4.77%. In addition, the Potency entry in test [2] is “inactive”. For the same compound, in test [3], the Potency was 3.98 µM (active).

With `COC(=O)[C@H](CC1C=NC=N1)NCC12CC3CC(CC(C3)C1)C2` (stereo not given in full), in test [1], the activation is -8.11%. Further, the Potency result in test [2] and in test [3] was “inactive” in each case.

For the compound `Cc1ccc(COC(=O)N2CC[C@@H](CNc3ncccn3)[C@@H](F)C2)cc1`, the activation in test [1] is 1.91%. Besides, the Potency result in test [2], in test [3] and in test [4] was “inactive” in each case.

As to `C=C1CC[C@H](O)CC1=C/C=C1\CCC[C@]2(C)[C@@H]([C@H](C)/C=C/[C@H](C)C(C)C)CC[C@@H]12`, in test [1], the activation is 5.73%. For the same compound, in test [2], the Potency result is “inactive”. For the same compound, the Potency in test [3] is 8.91 µM (active).

In the case of `CC1(C)CCC(C)(C)c2cc(C3(c4ccc(C(=O)O)cc4)OCCO3)ccc21`, the activation in test [1] was 2.39%. The Potency entry in test [2], in test [3] and in test [4] was “inactive” throughout.

Turning to `COc1ccc(C(=O)N(CCC(C)C)Cc2nc(C)c(C)n2Cc2ccccc2C)c(OC)c1`, in test [1], the activation is 11.5%. Further, the Potency entry in test [2], in test [3] and in test [4] was “inactive” in each case.

On to `COc1cc2nc(N3CCN(C(=O)COc4c(OC)cccc4C(C)C)CC3)nc(N)c2cc1OC`, for which, in test [1], the activation is -11%. Besides, the Potency result in test [2], in test [3] and in test [4] was “inactive” in each case.

For the compound `CC(C)c1ccc(-c2cc(=O)c3ccccc3o2)cc1`, the activation in test [1] was -14.8%. The Potency result in test [2], in test [3] and in test [4] was “inactive” throughout.

As to `O=C(NC1CCN(CC(F)(F)F)CC1)c1ccc(-c2cccc(F)c2)nc1`, the activation in test [1] is -16.7%. Further, the Potency result in test [2], in test [3] and in test [4] was “inactive” each time.

On to `O=C(NCC1(c2nc(-c3ccccc3)cs2)CCOCC1)c1cccc(-c2noc(C(F)(F)F)n2)c1`, for which the activation in test [1] was 1.43%. For the same compound, the Potency result in test [2], in test [3] and in test [4] was “inactive” each time.

For `CC(NC(=O)CCc1nc2ccccc2c(=O)[nH]1)c1ccccc1` (stereo not given), in test [1], the activation is -1.43%. The Potency entry in test [2], in test [3] and in test [4] was “inactive” in each case.

With `O=C(NCCN1CCC(n2c(=O)[nH]c3ccccc32)CC1)c1cc2cc(F)ccc2[nH]1`, in test [1], the activation was 23.9%. Moreover, the Potency entry in test [2], in test [3] and in test [4] was “inactive” throughout.

As for `Cc1onc(-c2ccccc2Cl)c1C(=O)N(C)c1ccc(Cl)cc1`, the activation in test [1] was -1.43%. Besides, the Potency entry in test [2], in test [3] and in test [4] was “inactive” each time.

`O=C1CC2(CCCC2)[C@H](O)C(=O)N1CCCCN1CCN(c2ncccn2)CC1`: the activation in test [1] is 4.77%. Also, the Potency entry in test [2], in test [3] and in test [4] was “inactive” throughout.

Turning to `O=C(Nc1ccc(F)cc1)N1CCc2ccccc2C1c1ccc(C(F)(F)F)cc1` (stereo not given), the activation in test [1] is 13.4%. Also, the Potency entry in test [2], in test [3] and in test [4] was “inactive” throughout.

With `CCC(=O)N1CCOc2c(cc(-c3ccc(OC)c(OC)c3)cc2OC[C@H]2CCCN(C)C2)C1`, in test [1], the activation was -0.477%. The Potency result in test [2], in test [3] and in test [4] was “inactive” each time.

Regarding `CCC(COC)n1nnc2c(Nc3ccc(OC)cc3C)nc(C)cc21` (stereo not given), the activation in test [1] is -5.25%. For the same compound, the Potency result in test [2], in test [3] and in test [4] was “inactive” each time.

`CCCc1ccc(OCC(=O)N(Cc2nc(-c3cccnc3)no2)C(C)C)cc1`: the activation in test [1] is -11.5%. In addition, the Potency entry in test [2], in test [3] and in test [4] was “inactive” throughout.

`CCOC(=O)Nc1cc(-c2ccc(C)c(NS(C)(=O)=O)c2)nn2c(C)nnc12`: the activation in test [1] was 22.9%. The Potency result in test [2], in test [3] and in test [4] was “inactive” each time.

`CCN1C[C@H](C)n2c(c(O)c3c(=O)n(Cc4ccc(F)c(Cl)c4)nc(C(=O)NC)c32)C1=O`: the activation in test [1] is -11.2% and 13.4% and -6.68%. Moreover, the Potency result in test [2], in test [3] and in test [4] was “inactive” in each case.

In the case of `COc1c(F)cccc1C(=O)N1C[C@@H](C)CC[C@H]1CNc1ccc(Br)cn1`, the activation in test [1] is -8.59%. For the same compound, the Potency entry in test [2], in test [3] and in test [4] was “inactive” in each case.

`O=C(NCC1(N2CCN(c3ccccc3)CC2)CCOCC1)c1cccnc1Sc1ccccc1`: the activation in test [1] was -3.34%. Moreover, the Potency result in test [2], in test [3] and in test [4] was “inactive” in each case.

Values taken from PubChem BioAssay (NCATS).
